# Laboratory results from the supplement of paper PMC6555819.
# Experiments:
# Test in all cases: PBM binding z-score (relative to random genomic background probes); higher = stronger binding; sequences stand for … in GC…GCGATTGACAGCGTAGAATGAAGG
# [1] = test system: RARb homodimer (NR concentration 270 nM)
# Outline: (§1)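 The probes on custom Agilent 4×180K protein-binding microarrays were double-stranded, with 34-nt variable regions bearing direct-repeat seeds, single-nucleotide variants, half-site ablations and random human genomic background sequences. Incubation lasted 1 h with ligand-free nuclear receptor dimers in PBS pH 7.4, 2% milk, 0.02% Triton X-100, 1 mM DTT, 0.2 mg/mL BSA and 0.4 mg/ml salmon testes DNA. Antibodies against each partner (one per run) detected bound dimers, and fluorescence scans were regression-normalized. Binding z-scores take the random background probes as reference.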
# [2] = test system: RARg:RXRa (NR concentration 270 nM, RXRa partner concentration 90 nM)
# Outline: as §1
# [3] = test system: RARg homodimer (NR concentration 270 nM)
# Outline: as §1
# [4] = test system: RXRa DBDmut IVT, anti-RXR (DBD mutation: RXRa K156A/R161A, NR concentration 90 nM)
# Outline: as §1
# [5] = test system: RXRa homodimer (NR concentration 180 nM)
# Outline: as §1
# [6] = test system: THRa:RXRa (NR concentration 90 nM, RXRa partner concentration 90 nM)
# Outline: as §1
# [7] = test system: THRa homodimer (NR concentration 90 nM)
# Outline: as §1
# [8] = test system: VDR homodimer (NR concentration 270 nM)
# Outline: as §1
Sequence,PBM binding z-score [1],PBM binding z-score [2],PBM binding z-score [3],PBM binding z-score [4],PBM binding z-score [5],PBM binding z-score [6],PBM binding z-score [7],PBM binding z-score [8]
GCTGCTAGGTGAACTGATGGTCAGCTAAAGCTCG,0.715,0.956,0.47,-0.22,0.333,1.03,-0.574,-0.742
AGTCAAAGTTCATGTAGGTAACGTAAGATATGCT,3.73,5.31,5.84,4.74,4.45,2.65,-0.0581,4.64
AGAACGAGGGCACGCTGAGTTGACAGCAGAGTAG,1.43,2.35,2.33,1.6,1.73,2.16,-0.174,1.79
TCGAGTCGGTTAGGGGCATTCAGAATGGCGTCGA,0.345,-0.19,-0.321,0.196,0.0404,1.38,-0.39,1.12
CGAACTAGATCAAGGACAGTGAATCTCCGCACGC,0.0367,-0.32,0.287,0.258,-0.168,1.22,1.24,-0.103
CCAACTAGGTCAAGGTCAAAGTCGGTTTGTGCCA,5.31,6.08,6.54,3.17,5.72,4.33,4.25,4.39
AGAATGAGGTTAAGATCAGGTAAACAGAATACAT,0.989,2.66,1.76,1.17,2.81,3.55,1.36,0.461
CCTACTGGGCCAAAGGTCATTGAATCCAATGCTC,4.89,5.95,4.83,1.05,6.52,3.56,0.752,2.23
TCTCGGAGGACACGCAAGGTCAGAGCTCGACATC,3.96,3.16,3.84,1.23,2.01,4.25,2.64,1.06
ATCGAAAGGTCGAAGATGAGTATACCCACCCGAA,2.11,3.48,3.4,1.35,3.68,1.56,-0.0753,0.844
GCTTGTAGATCAAGATTAAGAAAGACTAAGCTAA,-1.07,-0.362,-0.206,-0.488,-0.324,-0.364,-0.81,-0.356
CCAGACAGGTTAAAGGTAACTCAGTCTGGTACGC,1.09,2.24,1.28,0.388,3.23,1.37,-0.0486,0.276
GGAACGAGGGCAAAGTTGATAGGATCTGTCGACG,1.32,2.19,1.89,2.92,2.12,1.36,-0.0299,1.34
CACCCTAGGTCAGGGCCAGTATAGGAGGAACGTT,2.67,3.33,3.69,-0.329,1.99,2.23,0.911,-0.219
ATACCAAGGTGATCGTGAGGTCATTGATACTAAC,4.17,4.94,3.31,1.63,3.99,4.6,4.6,4.77
TGTCAAAGTTCAAAGGTACCGTAAGTATCCACAC,4,5.69,5.77,4.44,5.81,2.65,-0.264,4.24
TATACAGGGTCAAAGGCCAGATTACGAATGTCGA,3.49,5.72,4.99,3.29,6.99,3.6,0.972,2.54
CCTCGGGGGACAACAGGAGGTCAGAGCTGCCAGA,3.75,4.66,4.32,0.347,2.89,3.22,1.07,1.19
CCTAGCTGGCCAGGGTCACTCAAGCATTTCGCTT,2.33,3.05,2.03,0.326,3.3,2.88,0.857,0.994

Sequence,PBM binding z-score [1],PBM binding z-score [2],PBM binding z-score [3],PBM binding z-score [4],PBM binding z-score [5],PBM binding z-score [6],PBM binding z-score [7],PBM binding z-score [8]
CGTCCAAGGTCAAGGTTAGTGAAAGAGACTCGAA,4.33,5.94,6.75,3.28,5.75,3.98,2.66,1.85
TCATATAGTTAAATGCTAGGTGAAAGTCCGATCT,0.141,0.1,0.364,1.68,0.476,0.852,0.605,0.158
CCTACTGGGACACGAAAGGTCATTGATTCAGTGA,4.97,4.63,4.53,0.718,5.12,3.77,1.35,2.67
TAGCCTAGGTGATGGGCCAGTATACCACGCGAAC,-0.0783,-0.276,-0.196,-1.47,-0.236,-0.153,-0.23,-0.76
GCTACCAGGCCATTTGGGTCACTCAATGACGGGC,2.15,1.21,1.57,0.386,0.86,2.21,1.39,0.491
AGAATGAGGTTACCAAAGATCGGGGAAACGCTTG,0.666,1.91,1.43,1.5,2.5,2.71,0.699,-0.00618
TCTTGTAGATCCAGCAGGTTAAGAAAGCCTGAGT,-0.0215,-0.196,-0.399,0.513,0.171,0.192,-0.236,-0.224
TCTACAGGGTCAAAGGCCAGAGTACGAATGTCGA,3.2,5.47,5,3.16,6.72,3.48,0.454,2.55
CCTAGCAGGCCAATCTGCGTCACTCAAGGCTTGA,-0.405,-0.524,-0.155,0.164,-0.602,-0.51,-0.515,-0.294
CCGACTGGGGCACAAGGTTACCATAAGCCAGCCC,1.59,1.46,1.12,-0.589,0.82,1.37,0.35,-0.201
ACTAGCAGGCCCAGGGTCACTCAAGATTAGTCCG,2.58,2.39,2.01,-0.284,2.78,2.73,1.17,1.14
TCTAGCAGGCCAGAGGGTCACACAAGAGGTACGG,3.1,3.52,3.05,0.175,4,2.25,0.165,0.773
TCATATAGGTAATACAGGTGAAAATCGGCATCTA,0.328,0.729,0.82,1.8,1.72,0.836,0.391,0.435
TTACCAAGGTGAAGGACGTTGATCCCTCTGTAGA,0.644,0.43,0.524,-0.216,0.672,1.66,0.562,-0.106
AATACACGGTCACTAGGCCAGAGTAGGTACGAAT,1.85,1.78,2.19,0.0529,0.672,0.48,-0.267,0.314
AGAACGAGGGCAAGGAGTTGATAGCACGGGTGGC,0.992,1.21,1.49,1.12,0.867,0.885,-0.277,1.93
CTCGAAAGGTCGTGCTCAGGTGAGTCTACCAAAC,2.6,5.27,3.98,2.42,4.89,4.01,0.948,1.03
GCTCGGAGCACAAGGTCAGAGCTTTGTCCGTAGA,2.85,2.63,2.19,0.228,2.25,2.75,0.948,0.184
TAGCCTAGGTCATGCAGGGGCCAGTATAGAAAGC,3.35,6.15,4.48,0.31,3.12,3.29,0.474,0.435

Sequence,PBM binding z-score [1],PBM binding z-score [2],PBM binding z-score [3],PBM binding z-score [4],PBM binding z-score [5],PBM binding z-score [6],PBM binding z-score [7],PBM binding z-score [8]
GCTAGAAGGCCATTTGGGTCACTCAATGACGGGC,2.47,1.61,2.24,0.256,1.05,2.42,0.686,1.05
TAGGCTAGGTCATTCAGGGGCCAGTATAGAAAGC,3.57,6.42,4.85,1.71,3.26,3.7,0.658,1.95
CCTGCTGGGTCAATGGTCAGCTAAAGCAGCTCGC,2.5,3.24,3.33,0.787,2.48,1.26,-0.14,-0.211
TCATATAGTTAAAGGTGAAAGTCGAACGATATGA,1.34,1.47,1.18,0.551,2.08,1.23,-0.586,-0.0826
TGTCAAAGTTCAAAGGTAACGTAAGTATCCACAC,3.82,6.28,6.19,4.36,7.27,3.53,0.176,4.04
ACAATGAGGTTATTAAGATCAGGGAATTGCGGTC,1.27,1.45,1.33,2.17,1.83,2.23,1.09,1.61
TCTTGTAGATGAAGCAGGTTAAGAAAGCCTGAGT,-0.21,-0.0639,-0.213,0.667,0.257,-0.0515,-0.455,-0.176
CGTCCAAGGTCAAGGTCAGTGCAAGAGACTCGAA,5.45,6.95,7.95,3.52,6.56,4.21,3.91,3.18
TCTTGTAGATCAGCAGGTTAAAAAAGCTGGCCAA,0.0977,-0.388,-0.402,0.516,0.184,0.165,-0.53,-0.268
TCTCGGAGGACACGAAGGCCAGAGCTTTCCAGAG,1,0.605,1.84,0.482,0.00493,1.43,0.215,-0.212
CTTAGCAGGCCAATCTGGGTCACTCAAGGCTTGA,2.2,0.952,1.3,0.294,0.782,3.77,0.497,-0.119
TCGAGTAGGTTACCAATGAGGCATTCAGCTTTCT,-0.0486,0.457,0.0733,0.229,0.47,-0.137,-0.781,-1.08
TCTAGCAGGCCAGGGGGTCACTCAAGAGGTACGG,3.61,5.22,4.08,1.3,5.38,3.35,1.52,2.91
TTACCAAGGTGAGCTTAGGTCGTTGATCCAACTC,1.27,0.36,0.732,-0.17,0.352,3.88,0.952,-0.0607
ACTTACGGGGCAACGAGGTTATAGCACGCGTATA,1.13,1.75,1.76,1.63,1.73,2.08,0.279,1.72
TGAATGATGTTAAAGATCAGGGAACGTGGCGTCG,-0.832,0.221,0.133,-0.892,0.495,-0.238,-0.77,-0.0105
ATCGAAAGGTCGAATGTGAGTATACCCACCCGAA,2.63,3.91,3.72,1.77,4.23,2.01,-0.0283,1
TCTAGCAGGCCTGAGGGTCACTCAAGAGGTACGG,2.52,2.29,1.53,0.198,2.59,1.75,-0.278,0.36
